Bioassay records as filed in PubChem BioAssay.
Compounds with a hit are over-represented: about 0.81% of the library has one in this group of screens.
TRHR PAM = allosteric enhancers of human TRH receptor. TRHR cells, fluo-8 calcium fluorescence, EC20 TRH enhancement. P34981. enhancement, % at 2 µM. 0.66% of 360,000 active; in the data active = enhancement above about 30%; note: 0% is about no effect
Target sequence (P34981 whole entry, looked up): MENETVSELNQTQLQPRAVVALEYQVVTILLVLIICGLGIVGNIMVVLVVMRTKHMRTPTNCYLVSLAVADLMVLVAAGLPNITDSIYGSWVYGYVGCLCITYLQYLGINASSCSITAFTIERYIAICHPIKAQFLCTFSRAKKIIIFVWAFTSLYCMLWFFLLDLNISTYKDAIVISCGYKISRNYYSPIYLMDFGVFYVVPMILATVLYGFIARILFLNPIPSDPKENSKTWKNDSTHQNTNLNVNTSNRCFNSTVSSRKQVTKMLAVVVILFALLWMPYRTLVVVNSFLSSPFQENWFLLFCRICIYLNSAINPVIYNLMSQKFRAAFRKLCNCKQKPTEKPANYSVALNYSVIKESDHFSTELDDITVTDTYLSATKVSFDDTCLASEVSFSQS
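Enhancer read-out: after compound pinning and an initial kinetic agonist-mode read, an EC20 of TRH (10 nM final) was injected and fluo-8 calcium signal (Ex 480/Em 530) followed at 1 s/cycle for 100 cycles in TRHR-expressing cells.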
TRHR ag = agonists of human TRH receptor; P34981; TRHR cells, calcium flux fluo-8, FDSS agonist mode; AID 493084; activation, % at 2 µM; 0.18% of 360,000 active; in the data active = activation above about 30%; note: 0% is about no effect
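Fluo-8-loaded TRHR cells; 10 s baseline, compound added, kinetic Ca2+ fluorescence read 1/s, agonist mode.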
TRPML1 ag = human mucolipin-1 channel agonism; TRPML1-expressing cells, Ca2+ dye fluorescence, FDSS; activation, % (test concentration not listed); 0.12% of 410,000 active; AID 624414; in the data active = activation above about 50%; inconclusive = mostly about 30% to 49%; note: 0% is about no effect
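Agonist activity was taken from a 110 s kinetic Ca2+ dye read on the FDSS after pinning compounds onto TRPML1-DL cells. The cells were seeded at 1,500/well with Tet inducer, incubated about 16 h, then dye-loaded at room temperature.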
TRPML1 blocker = human mucolipin-1 channel inhibition. Q9GZU1. TRPML1-inducible cells, Ca2+ dye fluorescence, FDSS; hits give low values; inhibition of EC80 agonist-evoked calcium signal. activity change, negative = inhibition, % (concentration not given with the values). 0.02% of 390,000 active. AID 624415; in the data active = activity change below about -50%; inconclusive = between about -30% and that limit;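 note: stimulus is agonist 54-4 at its EC80 concentration; % is set by controls: 0 for no effect and ±100 for the full control effect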
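TRPML1-DL cells, Tet-induced overnight (~16 h, 37 °C) at 1,500 cells/well, were loaded with Ca8 no-wash dye plus quencher for 45-90 min at room temperature. Compounds were pinned during FDSS kinetic reading; agonist 54-4 at EC80 (4 uM final) then added.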
Starred values were filed as active, the others as inactive; ? = inconclusive; nt = not tested or not shown.

SMILES | TRHR PAM | TRHR ag | TRPML1 ag | TRPML1 blocker
COc1ccc(-n2nc(C(=O)O)c3csc(N)c3c2=O)cc1 | 1.7 | -1.3 | nt | nt
CN(C)c1ccc(C(=O)C=Cc2ccc([N+](=O)[O-])cc2)cc1 | nt | nt | -0.2 | 11.2
O=C(CNC(=O)c1cccc(Cl)c1)OC(C(=O)Nc1cc(C(F)(F)F)ccc1Cl)c1ccccc1 (stereo not given) | 11.2 | -0.2 | nt | nt
CCOC(=O)c1sc2ccccc2c1NC(=O)c1coc2ccccc2c1=O | 36.8* | 0.4 | 0.2 | -3.9
CCN1CCC(O)(C#Cc2ccccc2)CC1 | 4.2 | 1.8 | -0.3 | -1.4
O=C(O)c1ccc2c(c1)C(=O)N(N1C(=O)c3ccccc3C1=O)C2=O | 31.3* | 2.2 | -1.1 | 4.2
CNCCN(C)c1nc(-c2cccs2)nc2ccccc12 | nt | nt | 0.0 | nt
O=C(CN(c1ccccn1)S(=O)(=O)c1ccccc1)Nc1ccccc1 | 39.4* | 0.7 | 0.0 | -0.4
CCOC(=O)c1cn(Cc2ccc(Br)cc2)nn1 | 36.2* | -0.3 | -0.7 | 25.2
COC(=O)[C@@H]1[C@H]2SC(C)(C)[C@H](C(=O)OC)N2C(=O)N1Cc1cc2ccccc2n1S(=O)(=O)c1ccccc1 | nt | nt | -0.4 | nt
C[C@@H]1[C@H](c2ccccc2)OCCS(=O)(=O)N1Cc1ccccc1Br | nt | nt | -0.3 | nt
COc1ccc(-c2nc3ccccc3s2)cc1NC(=O)c1ccccc1OC | 34.2* | -0.8 | 0.0 | -1.0
CCN(CC)c1ccc2cc(-c3nc4ccccc4[nH]3)c(=O)oc2c1 | -23.1 | 206.8* | 96.6* | ?
CCN(CC)c1ccc2cc(C(=O)c3cccs3)c(=O)oc2c1 | nt | nt | 84.3* | nt
COc1ccc2oc(C(=O)NCCN3CCOCC3)c(C)c2c1OC | 34.0* | 1.0 | -0.3 | -9.4
COc1ccc(C2CC(c3ccccc3)=NN2C(=O)COC(=O)c2cccnc2)cc1 (stereo not given) | 37.4* | -0.5 | -1.3 | 5.2
O=S1(=O)CCOC[C@H](c2ccccc2)N1Cc1ccc(F)cc1 | nt | nt | 0.1 | nt
O=c1cc(-c2ccccc2)nc(SCc2nc(-c3ccc(Cl)cc3)no2)[nH]1 | 3.1 | -0.2 | -0.3 | -11.2
O=S1(=O)CCOC[C@H](c2ccccc2)N1Cc1ccc(Cl)c(Cl)c1 | nt | nt | -0.1 | nt
CN(CC(=O)NCc1ccc(F)cc1)S(=O)(=O)c1ccc2[nH]c3c(c2c1)CCCC3 | -2.0 | -0.7 | 0.9 | -21.0
CCN(c1ccccc1)S(=O)(=O)c1cccc(C(=O)NCc2ccncc2)c1 | 31.4* | 0.0 | 0.4 | 6.1
O=C1/C(=C/c2ccc(N3CCCC3)cc2)NC(=S)N1C1CC1 | 9.5 | 91.4* | 50.1* | -8.5
COc1ccc(S(=O)(=O)NNC(N)=S)cc1 | 30.6* | 0.3 | -0.1 | 0.5
CC(C)CC(=O)N1CCN(C(=O)c2cccc(F)c2)CC1 | -0.8 | 0.9 | 0.4 | 9.1
NS(=O)(=O)c1ccc(NCCCn2ccnc2)c([N+](=O)[O-])c1 | 0.2 | 0.6 | -0.1 | -8.4
SMILES | TRHR PAM | TRHR ag | TRPML1 ag | TRPML1 blocker
O=C(NC1CCCC1)c1cnn2c1NC(=C1CC1)C=C2C(F)F | nt | nt | -1.0 | nt
OC(C1=C/C(=C\c2ccncc2)c2ccccc21)c1ccncc1 (stereo not given) | nt | nt | 0.2 | nt
CCOc1ccccc1N(CC(=O)N1CCOCC1)S(=O)(=O)c1ccccc1 | 5.3 | 82.9* | 28.2 | 0.2
O=C(c1cc2ccccc2[nH]1)c1cc2cc(O)ccc2[nH]1 | nt | nt | -0.8 | nt
COc1ccc(C(=O)/C=C/c2ccc(N(C)C)cc2)c(OC)c1 | 8.3 | 127.0* | 128.4* | -20.4
CN(C)Cc1c(O)ccc2cc(-c3nc4ccccc4n3C)c(=O)oc12 | 40.0* | 23.1 | 6.7 | -10.1
COc1ccc(/C=C2\CC/C(=C\c3ccc(OC)c(OC)c3)C2=O)cc1OC | 1.9 | 0.9 | 4.1 | 21.0
O=S(=O)(c1ccc2nc(N3CCN(c4ccccc4)CC3)ccc2c1)N1CCCCC1 | 0.0 | 0.3 | 0.6 | -5.8
O=C(Nc1c[nH]c(=O)[nH]c1=O)c1ccccc1Cl | 30.4* | 0.2 | 0.8 | -6.2
N#CCC(N)=C(C#N)C#N | -8.2 | 38.3* | 6.8 | -0.5
CC1Sc2ccc(C(=O)O)cc2NC1=O (stereo not given) | 15.6 | -0.8 | -0.1 | 33.6
O=C(O)c1ccc(Cl)c(NCc2cccs2)c1 | 31.9* | 0.1 | -0.2 | 2.8
CC(=O)Nc1sc2c(c1-c1nc3ccccc3s1)CCN(C(C)C)C2 | -4.0 | 129.7* | 10.2 | 18.9
O=C(N/N=C/c1ccco1)c1cc(-c2cccc3ccccc23)n[nH]1 | 35.8* | 0.4 | 2.3 | 9.6
Cc1cccc(C)c1-n1nnnc1SCc1nc(N)nc(N(C)C)n1 | nt | nt | 1.8 | 6.0
CN(C)c1ccc(/C=C/c2ccnc3c(N)cccc23)cc1 | nt | nt | 10.9 | nt
CN1C(=O)C2(c3ccccc31)c1c(oc3ccccc3c1=O)C(=O)N2CCCO (stereo not given) | -0.1 | 0.1 | -0.1 | 11.0
COc1ccc2noc3c2c1C(=O)c1ccccc1-3 | nt | nt | 79.3* | 1.3
O=C(COC(=O)C1CC1)Nc1ncc(Cl)cc1Cl | 4.8 | 1.1 | 0.4 | 0.8
O=C(NNC(=S)NC(=O)C12CC3CC(CC(C3)C1)C2)c1ccncc1 | 6.1 | 35.9* | ? | -1.7
O=c1cc(-c2ccc(F)cc2)nc(SCc2nc(-c3ccc(Cl)cc3)no2)[nH]1 | 43.2* | 0.1 | 0.9 | 7.1
CCCCN1C(=O)/C(=C/C=C2\Oc3ccccc3N2CC)SC1=S | 3.8 | 97.7* | ? | 4.6
CCC(=O)N1CCc2cc(S(=O)(=O)NCCC(=O)Nc3ccc(OC)cc3)ccc21 | 2.6 | -0.1 | -1.1 | -2.9
Cc1c(C(=O)Nc2cccc(F)c2)sc2nc(-c3cc4ccccc4oc3=O)[nH]c(=O)c12 | 4.1 | 0.0 | -0.1 | -1.3
CC(C)(C)OC(=O)CC(=O)NNC(=O)c1cc2ccccc2[nH]1 | 6.9 | 1.3 | nt | nt
SMILES | TRHR PAM | TRHR ag | TRPML1 ag | TRPML1 blocker
Cc1cc(C)c(NC(=O)CN(C)C(C)C(=O)N2CCc3ccccc32)c(C)c1 (stereo not given) | 32.4* | -0.9 | 0.4 | -16.6
Cc1ccc(S(=O)(=O)N2CCN(c3nc(-n4cccn4)nc4ccccc34)CC2)cc1 | nt | nt | -0.6 | nt
COc1ccccc1CN1C2CCCC1CC(NC(=O)/C=C/c1ccccc1)C2 (stereo not given) | 32.3* | -0.5 | -0.7 | 14.7
COC(=O)Nc1nnc(/C=C/c2ccccc2)s1 | 0.7 | -0.1 | 0.8 | 1.1
C=C(c1ccc2ccccc2n1)c1cccs1 | nt | nt | -0.4 | nt
COc1ccccc1NC(=O)CN1CCOCC1 | -0.8 | 0.3 | 0.6 | -15.9
N#C/C(=C\c1ccc(N2CCOCC2)o1)c1nc2ccccc2[nH]1 | 2.6 | -0.4 | 60.1* | -13.1
